Screens from PubChem.
tim23-1 inh – growth inhibitors of tim23-1 mutant yeast, primary screen, luminescence, uHTS. S. cerevisiae tim23-1 growth, BacTiter-Glo luminescence, 24 h. inhibition, % at 20 µM. 330,000 compounds, 1.3% hits. AID 463212, 2010;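 active = growth inhibition of the mutant yeast at or above 50%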;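 note: temperature-sensitive mutant grown at 25 °C; plate controls were DMSO-treated mutant yeast for no effect and medium wells lacking yeast for full effect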
PfHsp90 set2 – growth inhibition of PfHsp90-expressing yeast, primary screen, antimalarial PfHsp90 inhibitor project, S. cerevisiae, BacTiter-Glo luminescence, single point, set 2. inhibition, % at 9.4 µM. AID 504621, 2011. 310,000 compounds, 0.32% hits. BacTiter-Glo ATP, 48 h; yeast lacking PDR1 and PDR3 efflux regulators;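 active = every replicate shows inhibition above about 80%, whatever the replicate mean, limit read from the data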;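 note: 0% = DMSO neutral controls and 100% = 20 µM radicicol positive controls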
tim10-1 inh – growth inhibitors of tim10-1 mutant yeast, primary screen, luminescence, uHTS; S. cerevisiae tim10-1 ts strain growth, BacTiter-Glo, 24 h; 330,000 compounds, 2.2% hits; inhibition, % at 20 µM;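 active = inhibition of at least 40%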;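 note: mutant grown at 25 °C; 0% = DMSO wells with yeast and 100% = wells holding no yeast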
Mot1-301 SUMO – yeast Mot1-301 growth rescue at high temperature, primary screen, SUMOylation pathway inhibitor project, S. cerevisiae, ATP luminescence, 38.5C; 320,000 compounds, 1% hits; growth rescue, % at 18.8 µM; S. cerevisiae Mot1-301 growth rescue; percent above DMSO median, 100 means doubled;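 active = every valid replicate shows activation above 250% relative to neutral control wells; inactive = the rest, any valid replicate at or below 250%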;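 note: OY570 slx delta 5 strain wells were the positive control but not used for scaling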
TIM10 inh – growth inhibitors of isogenic TIM10 control yeast, primary screen, counter-screen for tim10-1 yeast inhibitor project, luminescence, uHTS; AID 463195, 2010; 330,000 compounds, 1.4% hits; inhibition, % at 10 µM; S. cerevisiae TIM10 strain growth, BacTiter-Glo luminescence, 24 h;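 active = inhibition of 40% or more at the single tested concentration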;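 note: wild-type TIM10 isogenic control strain grown at permissive 25 °C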
tim10 confirm – growth inhibitors of wild-type TIM10 yeast, confirmation, counter-screen for tim10-1 synthetic lethality project, single concentration, luminescence, S. cerevisiae; shares compounds with TIM10 inh; S. cerevisiae tim10 strain growth, BacTiter-Glo luminescence, 24 h; inhibition, % at 10 µM; 4,600 compounds, 63% hits;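 active = inhibition of yeast growth at or above a set limit in either of two replicates at 10 µM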;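 note: this counterscreen used the strain with wild-type TIM10; 0% = yeast with DMSO and 100% = medium wells lacking yeast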
tim23-1 conf – tim23-1 mutant yeast growth inhibitors, confirmation, luminescence, single concentration | shares compounds with tim23-1 inh | S. cerevisiae tim23-1 growth, BacTiter-Glo luminescence, 24 h | inhibition, % at 20 µM | 4,400 compounds, 83% hits | AID 463218, 2010;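 active = inhibition above about 39% in either of two replicate wells at 20 µM, limit read from the data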;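 note: temperature-sensitive tim23-1 mutant grown at 25 °C; 0% = DMSO wells with yeast and 100% = medium wells without yeast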
* = called active by the depositor; · = not tested or not shown. A selection: hits, their analogues and other compounds. The true share with any hit is near 4.4%.

SMILES | tim23-1 inh | PfHsp90 set2 | tim10-1 inh | Mot1-301 SUMO | TIM10 inh | tim10 confirm | tim23-1 conf
CCO/N=C(\N)c1[nH]ncc1Br | 9 | 10 | 8 | 3 | 9 | · | ·
CCc1c(C)sc(NC(=O)c2cc(C)on2)c1C#N | 28 | 25 | 22 | 97 | 20 | · | ·
COc1cccc(/C=N/NC(=O)C(=O)Nc2ccccc2OC(F)(F)C(F)F)c1O | 54* | 92* | -2 | -6 | 45* | 56* | 61*
CC1=CC(C)(C)N(C(=O)CN2C(=O)c3ccccc3C2=O)c2ccc(C)cc21 | 60* | 18 | 40 | -7 | 44* | 50* | 59*
S=C(N/N=C/c1ccccc1Cl)Nc1ccccc1 | 20 | -4 | 26 | · | 11 | · | ·
CN1/C(=C\C(=O)CSc2cccc[n+]2[O-])C(C)(C)c2ccccc21 | 65* | 12 | 32 | 5 | 41* | -6 | 78*
O=C(NC1CC1)c1ccc(-c2nc3ccccc3s2)s1 | 59* | · | 10 | 2 | 53* | 51* | 68*
CC(C)(C)NC(=O)N1CCC(CO)(Cc2ccccc2Cl)CC1 | 9 | -16 | 17 | -1 | 20 | · | ·
CC(=O)Nc1nc2c(C)c(Cl)ccc2s1 | 3 | -10 | -5 | 5 | -8 | · | ·
Cc1ccc(CSc2ncnc3ccccc23)cc1 | 12 | -13 | 12 | -14 | 0 | · | ·
Oc1ccc(Cl)cc1Cc1cc(Cl)ccc1O | 73* | 107* | -8 | 76 | 50* | 63* | 8
O=C(COc1coc(CN2CCN(c3ccccc3)CC2)cc1=O)Nc1ccc(F)cc1 | 9 | 10 | 2 | · | 6 | · | ·
CC1CCCCN1C(=S)NC(=O)c1cc(Br)ccc1Cl (stereo unspecified) | 54* | -1 | 35 | 13 | 41* | 44* | 50*
CC(=O)N1CCN(C(=O)c2ccccc2NS(=O)(=O)c2ccc(F)cc2)CC1 | 1 | -3 | -16 | -1 | 5 | · | ·
Cc1nc(C)c(-c2csc(Nc3ccccn3)n2)s1 | 54* | -6 | 27 | -27 | 48* | 47* | 45*
COc1ccccc1NC(=O)CSc1nnc2ccc(-c3ccccn3)nn12 | 5 | -3 | 8 | 18 | -1 | · | ·
CC1(C)CCC[C@]2(C)C(CS(=O)c3ccccc3)=C(C=O)CC[C@@H]12 (stereo partly specified) | 67* | -12 | 29 | 161 | 49* | 47* | 55*
CS(=O)(=O)N1CCN(c2ccc(NC(=S)NC(=O)c3cccs3)cc2)CC1 | 1 | 1 | -9 | 20 | 5 | · | ·
CC1CCC(NC(=O)COC(=O)c2n[nH]c(=O)c3ccccc23)CC1 (stereo unspecified) | 8 | · | 15 | 12 | 13 | · | ·
O=C(C1COc2ccccc2O1)N1CCN(c2ccc([N+](=O)[O-])cc2)CC1 (stereo unspecified) | 61* | -12 | 36 | 43 | 43* | 47* | 55*
Oc1ccc(-c2cc(-c3ccc(O)cc3)nc(-c3ccccc3)n2)cc1 | 61* | 11 | 31 | -19 | 67* | 63* | 61*
COc1ccc2nc3sc(C(=O)N4CCN(C)CC4)cc3cc2c1 | 5 | 0 | -20 | 13 | 11 | · | ·
Cc1cccc(NC(=O)/C(C#N)=C/c2ccc(F)cc2)n1 | 47 | 12 | 32 | 101 | 26 | · | ·
CCOc1ccc(NC(=O)COC(=O)CC2CC3CCC2C3)cc1 (stereo unspecified) | 59* | -36 | 4 | 21 | 44* | 40* | 54*
CCN(CC)CCNC(=O)c1ccc2c(c1NCCO)C(=O)c1ccccc1C2=O | 70* | · | 29 | 21 | 43* | 48* | 60*
SMILES | tim23-1 inh | PfHsp90 set2 | tim10-1 inh | Mot1-301 SUMO | TIM10 inh | tim10 confirm | tim23-1 conf
Cn1c(CSc2nc3ccc(Br)cc3[nH]2)nc2ccccc21 | 61* | 22 | 29 | 1 | 41* | 28 | 57*
CC1(C)CC(=O)C(=Cc2cn(-c3ccccc3)nc2-c2ccccc2)C(=O)C1 | 64* | 28 | 15 | -16 | 64* | 20 | 34
O=C(NCc1cccnc1)C(=O)NCC1OCCCN1S(=O)(=O)c1ccc(F)cc1 (stereo unspecified) | 3 | -7 | -19 | 7 | -11 | · | ·
CCOC(=O)/C(=C\c1ccc(OC)c(OC)c1)C(=O)c1cccnc1 | 59* | 30 | 35 | 150 | 50* | 48* | 56*
CCC1CCCCN1C(=S)NC(=O)c1cc(Br)ccc1Cl (stereo unspecified) | 58* | -16 | 35 | -12 | 53* | 52* | 53*
Oc1c(Br)cc(Br)cc1/C=N/NC(=S)N[C@H]1CC2C=CC1C2 (stereo partly specified) | 57* | -32 | 30 | 6 | 46* | 48* | 68*
COc1ccc(Nc2nc(N)nc(CSC(=S)N3CCCCC3C)n2)cc1 (stereo unspecified) | 53* | -11 | 29 | 6 | 40 | 24 | 45*
COc1ccccc1CNC(=O)[C@H](C)NC(=O)C1CCN(C(=O)[C@H](CCSC)NC(=O)OC(C)(C)C)CC1 | -8 | 8 | -10 | -4 | -5 | · | ·
Cc1cccc(N2CCN(C(=O)CN3C(=O)NC(C)(C4CC4)C3=O)CC2)c1C (stereo unspecified) | 2 | -8 | -7 | · | 0 | · | ·
CCCC(=O)Nc1ccc2c(c1)nc1n2CCOC1 | 1 | 2 | -1 | -1 | -6 | · | ·
Cc1c(C(=O)N2CCCCC2)c(S(=O)(=O)N2c3ccccc3CC2C)c(C)n1C (stereo unspecified) | 13 | 4 | 6 | -22 | 13 | · | ·
O/N=C/c1ccccc1OCc1ccc(Cl)cc1 | 52* | -10 | 23 | 9 | 42* | -27 | 59*
CN1/C(=C\C=C(/C#N)C(=O)Nc2ccc(Cl)cc2)C(C)(C)c2ccccc21 | 0 | 0 | -7 | -25 | -1 | · | ·
O=C(C[C@H]1C[C@H](C(=O)N2CCCCC2)[C@@]2(CCc3ccccc3)c3[nH]c4cc(-c5ccco5)ccc4c3CCN2C1=O)NCc1cccc(C(F)(F)F)c1 | 30 | 11 | 19 | · | 1 | · | ·
CCOC(=O)CS(=O)(=O)c1nc(-c2ccccc2)cc(C(F)(F)F)n1 | 64* | -24 | 38 | 15 | 44* | 55* | -41
OCC#CCSc1nnc(-c2ccncc2)o1 | -3 | 1 | 9 | -19 | 8 | · | ·
